Screen size: about 5,500 compounds; about 2,000 (36%) were called active. About 18% were inconclusive and are not listed. No stated cut-off is given here; in the data, active means normalized growth mostly below about 0.91 (no sharp cut-off); inconclusive means no clear call, values can overlap the other calls; inactive means mostly above about 0.92. This is one part of the list.
Experiment: chemical genetic growth profiling, strain panel (AID 1159580);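 further: tested at 20 µM; growth read once vehicle control cultures reached saturation at 30 °C; 1 = growth at the plate median or of vehicle wells; lower values mean less growth of the strain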
Conditions: S. cerevisiae deletion strains, growth OD

Measured: normalized growth

O=C1NC2CC2N1C(=O)OCc1ccccc1 (stereo not given)
inactive: locus YAL013W, strain DEP1, hits give low values 1 | locus YBR229C, strain ROT2, hits give low values 1 | locus YDL101C, strain DUN1, hits give low values 1.01 | locus YDR150W, strain NUM1, hits give low values 1.02 | locus YEL061C, strain CIN8, hits give low values 0.956 | locus YGR078C, strain PAC10, hits give low values 1.01 | locus YHR030C, strain SLT2, hits give low values 1.06 | locus YHR087W, strain rtc3, hits give low values 0.969 | locus YJL187C, strain SWE1, hits give low values 0.991 | locus YJR043C, strain POL32, hits give low values 0.993 | locus YJR075W, strain HOC1, hits give low values 1.01 | locus YLR039C, strain RIC1, hits give low values 0.99 | locus YLR058C, strain SHM2 (second series), hits give low values 0.995 | locus YLR085C, strain ARP6, hits give low values 0.978 | locus YLR262C, strain YPT6, hits give low values 1.02 | locus YML094W, strain GIM5, hits give low values 0.992 | locus YMR219W, strain ESC1, hits give low values 1 | locus YMR263W, strain SAP30, hits give low values 0.978 | locus YNL153C, strain GIM3, hits give low values 1.01 | locus YNL298W, strain CLA4 (second series), hits give low values 0.954 | locus YNL322C, strain KRE1, hits give low values 1 | locus YNR030W, strain Alg12, hits give low values 0.988 | locus YPL055C, strain LGE1, hits give low values 0.99 | locus YPL241C, strain CIN2, hits give low values 1.01 | locus YPR135W, strain CTF4, hits give low values 1.03
